Source: PubChem (National Center for Advancing Translational Sciences (NCATS))
Hits are enriched below; roughly 3.9% of the tested compounds scored in any of these assays.
Casp1 inh: qHTS Assay for Allosteric/Competitive Inhibitors of Caspase-1 | Caspase-1 enzyme, Ac-WEHD-AFC fluorogenic rate | Potency, µM (titrated, usually from 57.5 µM), inactives show at the top dose activity change, negative = inhibition, most hits filed as inhibitors | 0.03% of 75,000 active | AID 900, 2007;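 further: plate controls were vehicle for no effect and no substrate for full effect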
Casp7 inh: qHTS Assay for Allosteric/Competitive Inhibitors of Caspase-7 | P55210 | recombinant caspase-7, Ac-DEVD-AFC fluorescence rate | Potency, µM (titrated, usually from 57.5 µM), inactives show top-dose activity change, negative = inhibition, actives largely listed as inhibitors | 0.02% of 75,000 active | AID 889, 2007; active means well fitted inhibition curve with a large enough effect in the main read-out, with a control signal flat, not every such curve was filed as active; inconclusive means small, poorly fitted or top-dose-only effect, or a change in a side signal; further: % of control where 0% means no effect
ERK AVP inh: qHTS Assay for Inhibitors of the ERK Signaling Pathway using a Homogeneous Screening Assay | HEK293-V1b, vasopressin-stimulated pERK AlphaScreen | Potency, µM (titrated, usually from 57.5 µM), without a hit: top-dose activity, negative = inhibition, hits mostly inhibitors | 0.99% of 72,000 active | AID 995, 2007; further: on the % scale 0 is the no-effect control and ±100 the full control effect; nearly all actives have a fitted effect of over 55% in size
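Overnight-seeded V1b-HEK293 cells in 1% FBS got compound, then vasopressin (25 nM final, 5 min, 37C), then lysis buffer. AlphaScreen detection of phospho-ERK; activity normalized to basal and full-stimulation controls.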
15-hLO inh: qHTS Assay for Inhibitors of 15-hLO (15-human lipoxygenase). Polyunsaturated fatty acid lipoxygenase ALOX15 (Homo sapiens), P16050. purified 15hLO-1, xylenol orange hydroperoxide absorbance. Potency, µM (titrated, usually from 57.1 µM), inactives show at the top dose activity change, negative = inhibition, most hits filed as inhibitors. 1.4% of 74,000 active; further: on the % scale 0 is the no-effect control and ±100 the full control effect; nearly all actives have a fitted effect of over 55% in size
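Purified human 15hLO-1 (40 nM) in 25 mM Hepes pH 7.5, 0.01% Triton X-100, preincubated 15 min RT with compound, then 50 uM arachidonic acid for 6 min. Hydroperoxide read by ferrous/xylenol orange, 30 min; 573/405 nm absorbance ratio gave progress.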
Tau fil binding: qHTS Assay for Tau Filament Binding. Microtubule-associated protein tau (Homo sapiens), P10636. Potency, µM (top dose mostly 57.1 µM), for the others: top-dose activity change, negative = inhibition. AID 596, 2007. recombinant tau filaments, thioflavin S fluorescence, 15 h; filaments grown with octadecylsulfate alongside compound. 2% of 71,000 active;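 further: on the % scale 0 is the no-effect control and ±100 the full control effect; actives lower thioflavin S fluorescence by blocking filaments or displacing dye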
Target sequence (P10636 whole entry, looked up): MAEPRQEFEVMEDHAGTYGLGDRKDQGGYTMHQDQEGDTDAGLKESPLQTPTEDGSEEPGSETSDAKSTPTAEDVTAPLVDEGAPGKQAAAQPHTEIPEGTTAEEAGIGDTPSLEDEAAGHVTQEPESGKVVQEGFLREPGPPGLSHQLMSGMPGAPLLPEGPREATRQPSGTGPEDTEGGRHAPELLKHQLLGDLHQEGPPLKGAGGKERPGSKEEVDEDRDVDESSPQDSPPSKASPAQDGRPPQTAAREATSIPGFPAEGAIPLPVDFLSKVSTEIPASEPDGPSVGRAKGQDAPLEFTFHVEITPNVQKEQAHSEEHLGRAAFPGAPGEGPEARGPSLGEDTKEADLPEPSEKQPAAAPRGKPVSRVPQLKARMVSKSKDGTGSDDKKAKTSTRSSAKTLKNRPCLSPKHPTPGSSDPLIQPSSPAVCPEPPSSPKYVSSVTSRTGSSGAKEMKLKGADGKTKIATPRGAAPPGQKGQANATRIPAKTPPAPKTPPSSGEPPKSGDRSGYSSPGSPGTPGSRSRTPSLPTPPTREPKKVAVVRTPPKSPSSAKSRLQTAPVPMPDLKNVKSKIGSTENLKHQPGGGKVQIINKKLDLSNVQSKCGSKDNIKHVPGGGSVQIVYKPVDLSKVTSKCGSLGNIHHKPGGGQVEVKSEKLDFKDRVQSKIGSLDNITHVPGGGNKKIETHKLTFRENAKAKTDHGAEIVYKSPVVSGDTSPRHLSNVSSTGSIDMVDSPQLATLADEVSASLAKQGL
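His-tagged recombinant human tau (exons 2, 3 and 10 included), 1 uM, was induced to fibrillize by 30 uM sodium octadecylsulfate with compound present. After 15 h at 37 C, thioflavine S fluorescence (ex 450, em 510 nm) was read.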
* marks the source's active call; other numbers are inactive results; ? = inconclusive; nt = no result shown; ! = not active in a repeat; [ ] = dose if it differs, or a comment. Unless noted, the call rests on the fitted dose curve; in most records, active means well fitted curve in the direction sought with a large enough effect; inconclusive means small, poorly fitted or top-dose-only effect, or another doubt; inactive means no such curve, though single readings can be large; an effect the other way counts as inactive or inconclusive. Potency means the concentration at half of the fitted maximal effect.

SMILES	Casp1 inh	Casp7 inh	ERK AVP inh	15-hLO inh	Tau fil binding
COc1ccc2[nH]c3ccccc3c2c1	1%	-1%	22%	-9%	-7%
C=CCNc1nc(NCc2ccco2)nc(OCC)n1	1%	2%	25µM*	-10%	-8%
OC12CCCCC1C(c1ccc3c(c1)OCO3)N(Cc1cccc(F)c1)CC2 (configuration not stated)	-1%	-3%	-13%	1%	16µM*
CCOc1ccc(C(=O)c2ccc(O)c(O)c2O)cc1	4%	-1%	12%	?	nt
O=C(Nc1cnn(Cc2ccccc2)c1)c1cc2nc(-c3ccco3)cc(C(F)(F)F)n2n1	nt	?	-30%	-10%	-20%
CSc1ccc2c(c1)N(CC[C@H]1CCCCN1C)c1ccccc1S2	3%[25.7 µM]	0%[25.7 µM]	nt	?	4µM*!
CS(=O)(=O)Nc1cccc(-c2ccc3ncnc(N4CCNCC4)c3c2)c1	-1%	0%	?	2%	5%
Cc1ccc2nc(-c3ccc(N)cc3)sc2c1S(=O)(=O)O	nt	?	7%	-22%	-5%
Cn1cccc1C(=O)N1CCC2(CC1)CCN(c1ccccc1)CC2	-1%	-1%	-24%	4%	-26%
COc1ccccc1-c1nccc(NCc2cnc(C)cn2)n1	-1%	1%	-10%	16µM*	4%
CCC(=O)N1c2ccccc2-c2nnc(SC)nc2OC1c1ccc(N(C)C)cc1 (configuration not stated)	-3%	?	-20%	2%	25µM*
Cc1cccc(OCCCCc2c(C)n[nH]c2C)c1C	-4%	-3%	?	-8%	16µM*
Nc1ccccc1-c1nnc(SCc2ccccc2F)[nH]c1=O	-1%	-3%	-19%	-4%	16µM*
COc1cc(NC(=O)c2ccccc2)cc(OC)c1	-1%	0%	6%	-4%	10µM*
N#Cc1nc(-c2ccc(F)cc2)oc1NCc1cccc2c1OCO2	-4%	-3%	7.9µM*	13µM*	261%
Clc1ccc2c(c1)C1OCCC1C(c1ccco1)N2 (configuration not stated)	-7%	-9%	-22%	-29%	25µM*
N[C@H](Cc1cc(I)c(Oc2cc(I)c(O)c(I)c2)c(I)c1)C(=O)O	-6%[25.7 µM]	-4%[25.7 µM]	-5%[25.7 µM]	-7%[25.6 µM]	-19%[25.6 µM]
CN1CCc2cc(NC(=O)Nc3cccnc3)ccc21	0%	1%	3%	6%	-14%
NC(=O)CNCCC(c1ccccc1)c1ccccc1	0%	-1%	8%	20µM*!	-6%
CCN(CC)c1ccc(NS(=O)(=O)c2ccc3c(c2)oc(=O)n3C)c(C)c1	-2%	-3%	?	20µM*	-19%
O=C(Nc1ccc(O)cc1)C1CC=CCC1 (configuration not stated)	-2%	-17%	3%	?	13µM*
CC(C)(C)c1ccc(S(=O)(=O)/C=C\C#N)cc1	-2%	-2%	32µM*	-8%	24%
COc1ccc2nc(NCN3C(=O)c4ccccc4C3=O)sc2c1	-10%[11.5 µM]	3%[11.5 µM]	10%[11.5 µM]	-2%[11.4 µM]	-10%[11.4 µM]
COc1cccc(-c2nccc(NCc3ccccc3)n2)c1	-5%	-4%	10µM*	13µM*	-16%
C[C@H]1/C=C\CC(=O)OC[C@H](C)C(=O)N2CCC[C@@H]2C(=O)OC1	-5%[11.5 µM]	-6%[11.5 µM]	-2%[11.5 µM]	0%[11.4 µM]	nt
SMILES	Casp1 inh	Casp7 inh	ERK AVP inh	15-hLO inh	Tau fil binding
CC1=C(\C=C/C(C)=C/C=C\C(C)=C\C(=O)O)C(C)(C)CCC1	3%	-1%	-8%	?	?
COc1ccc(-c2cc(=O)c3cc(OC)ccc3o2)cc1	2%	1%	7%	-3%	nt
CC(=O)C(Sc1nc(N2CCOCC2)nc(N2CCOCC2)n1)C(=O)Nc1ccccc1 (configuration not stated)	-16%	-24%	-20%	16µM*	23%
CC(C)CN1CCC2(CC1)CCN(S(=O)(=O)c1ccccc1)CC2	-5%	0%	10%	11%	10%
O=C(c1cc2n(n1)C(C(F)(F)F)CC(c1ccco1)N2)N1CCc2ccccc2C1 (configuration not stated)	-3%	-3%	25µM*	-21%	-13%
O=C(CCN1CCCCCC1)Nc1cccc(Cl)c1	0%	1%	-27%	11%	-21%
Cc1ccccc1Cn1nc(C)c(NC(=O)c2cc3nc(-c4ccco4)cc(C(F)(F)F)n3n2)c1C	?	?	-15%	?	7.9µM*
CNc1ncnc2ccc(-c3ccccc3OC)cc12	3%	0%	32%	-13%	-15%
Cc1ccc2c(c1)[C@H]1OCC[C@H]1[C@@H](c1ccncc1)N2	0%	0%	-2%	7%	-10%
CCC(c1nnc(SCC(=O)Nc2ccc(C(=O)Nc3ccccc3OC)cc2)o1)N(C)C (configuration not stated)	1%	1%	13%	19%	20µM*
CCc1nc(SCC(=O)N2CCN(C(=O)c3ccco3)CC2)c2c3c(sc2n1)CCCC3	-1%	0%	20µM*	-12%	16%
COc1cccc(Nc2ncc3nc(C)c(=O)n(C)c3n2)c1	-2%	-11%	-7%	26%	13µM*
O=c1ccc2ccc(O)c(O)c2o1	2%	1%	-2%	25µM*	0%
Cc1ccsc1C1C=C(c2cccc(Br)c2)Nc2ncnn21 (configuration not stated)	nt	?	1%	16µM*	308%
Cc1c(N=CC=Nc2c(C)n(C)n(-c3ccccc3)c2=O)c(=O)n(-c2ccccc2)n1C	-1%	0%	-11%	3%[11.4 µM]	-4%[11.4 µM]
Cc1nc2cnc(N3CCOCC3)nc2n(C[C@H]2CCCO2)c1=O	-12%	-22%	-19%	-1%	1%
C1CCCNCC1	-4%	2%	20%	4%	7%
OCCNc1ncnc2c1ncn2[C@@H]1O[C@@H](CO)[C@H](O)[C@@H]1O	-1%[11.5 µM]	0%[11.5 µM]	3%[11.5 µM]	0%[11.4 µM]	-4%[11.4 µM]
COC(=O)NC(CC(C)=O)c1ccco1 (configuration not stated)	-1%[11.5 µM]	-1%[11.5 µM]	1%[11.5 µM]	9%[11.4 µM]	nt
Cc1nc(C)c(-c2csc(Nc3cccnc3)n2)s1	nt	?	-11%	0%	?
COc1ccc(C2C(C(C)=O)=C(C)N=c3s/c(=C\c4ccc5c(c4)OCO5)c(=O)n32)c(OC)c1 (configuration not stated)	nt	?	-21%	-5%	4µM*
O=C(O)[C@@H]1[C@@H]2C[C@H]([C@@H](Br)[C@H]2N2C(=O)CCC2=O)[C@@H]1C(=O)O	0%[11.5 µM]	-1%[11.5 µM]	?	17%[11.4 µM]	-3%[11.4 µM]
COc1ccc(Nc2cc(C(=O)NCCCN3CCN(C)CC3)c3ccccc3n2)cc1OC	0%	-4%	16%	-6%	16µM*
COCCn1c(C)nc2oc3ccc(Br)cc3c(=O)c2c1=O	-2%	-14%	4%	8%	16µM*
COc1ccc(CCn2c(=N)c(C(=O)N3CCN(C)CC3)cc3c(=O)n4ccccc4nc32)cc1	nt	?	?	-15%	16µM*
CSc1ncnc2nc[nH]c12	?	-17%	nt	-19%	-4%
COC(=O)[C@@H]1C[C@H]1[C@@H](NC(=O)Oc1ccc(F)cc1)c1ccccc1	0%	0%	10%	nt	-4%
COc1ccc(-n2c(C)cc(C(=O)CSc3nn4c(=O)c(C(C)(C)C)nnc4s3)c2C)cc1	-2%	-2%	-2%	-2%	20µM*
CC1CC(C)CN(CCC(=O)Nc2cccc(Cl)c2)C1 (configuration not stated)	-1%	-1%	-3%	2%	20µM*
